The structures appear in SMILES notation. The panel holds about 83,000 compounds, 20% with a hit somewhere; the sample as a whole holds those more often.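 Treatment: one concentration, 48 hours, 96-well format. Scoring: percent growth, with anything below 10 considered active.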 Values without a mark were called inactive. Active and inactive are the calls of the source.

This assay relates to NCI/ADR-RES ovarian. In words: NCI-60 one-dose screen, 48 h (100 = growth as untreated, 0 = no growth, -100 = all killed). The conditions noted are these: 10 µM unless noted. On the procedure: Growth inhibition of the NCI/ADR-RES human […] tumor cell line is measured as a screen for anti-cancer activity. Cells are grown in 96 well plates and exposed to the test compound for 48 hours. Compounds are tested at a single concentration, which is 10^-5 M for most compounds. The reported endpoint is percent growth (GI% or GIPRCNT), where numbers from 0 - 100% represent growth inhibition, and numbers from -100% - 0 represent cell death. For example, a value of 40 represents 60% growth inhibition. A value of 0 means no net growth occurred over the course of the experiment. A value of -40 indicates 40% of cells at the beginning of the experiment died by the end of the experiment. A value of -100 means all cells are dead at the end of the experiment.
NCI-60 Human Tumor Cell Lines Screen was performed using the standard one-dose NCI protocol, which is described in more detail at https://dtp.cancer.gov/discovery_development/nci-60/default.htm.
Compounds with GIPRCNT values below 10 were considered active. Activity score was based on GIPRCNT using the following formula: […]
Score is 0 for GIPRCNT values of 100 or above, 50 for GIPRCNT values of 0, and 100 for GIPRCNT values of -100.
Consider `CCOC(=O)c1ccccc1SC(C[N+](=O)[O-])c1ccccc1` (stereo not given), for which the growth was 112%.
`Nc1nc(N)c2cc(Sc3ccc(Cl)cc3)ccc2n1`: the growth is 36.2%.
On to `CCOC(=O)C(Nc1ccccc1)C(=O)OCC`, for which the growth was 102%.
As for `COc1cc2nccc(Oc3ccc(NC(=O)C4(C(=O)Nc5ccc(F)cc5)CC4)cc3)c2cc1O`, the growth was 71.7%.
In the case of `Cc1cc(Cl)c2ccc(N(C)C)cc2n1`, the growth is 104%.
For `COc1cc(C2Nc3ccccc3S2)cc(CN2CCOCC2)c1O` (stereo not given), the growth was 34.2%.
As to `O=C(Nc1ccc(Oc2ccc(NC(=O)Nc3ccccc3Cl)cc2)cc1)Nc1ccccc1Cl`, the growth is 70.3%.
In the case of `CCCCC(CCc1ccccn1)C(=O)c1ccccc1` (stereo not given) it was 104%; in that of `CCN(CC)c1ccc2nc3c4ccccc4c(=O)cc-3n(-c3ccccc3)c2c1`, -7.19% (active); in that of `COc1ccc(-c2nsc3c2NC(=O)CC3c2ccc3c(c2)OCO3)cc1` (stereo not given), 13.9%.
Regarding `Cc1[nH]n(C(=O)c2ccncc2)c(=O)c1N=Nc1ccc(O)c(C(=O)O)c1`, the growth was 110%.
The value for `CNC(=O)c1ccccc1Sc1ccc2c(/C=C/c3ccccn3)n[nH]c2c1` was 36.9%; that for `CCCCn1cnc(-c2cc(-c3ccccc3)cc(C(F)(F)F)c2)n1` was 103%; that for `COc1ccc(/C=C2\N=C(c3cccnc3)N(c3ccccc3)NC2=O)cc1` was 100%.
With `CC(C)(C)CC(C)(C)NCc1cc(C(C)(C)C)cc(CNC(C)(C)CC(C)(C)C)c1O`, the growth was 55%.
For the compound `CCOC(C)(c1ccc(Cl)cc1)C1CCNCC1` (stereo not given), the growth was 92.5%.
Regarding `Oc1c(C(c2ccc(F)cc2)N2CCCCC2)ccc2cncnc12` (stereo not given), the growth is 20.3%.
Consider `O=C1/C(=C\c2cccn2Cc2ccc(Cl)cc2)c2ccccc2N1c1c(Cl)cccc1Cl`, for which the growth is 78.3%.
In the case of `COc1cc(/C=C/c2ccc3c(Br)cc(Br)c(O)c3n2)ccc1O` it was 6.88% (active).
Consider `C#CC[C@@H]1C[C@]2(C)[C@H]3CC=C4[C@H]5CC(C)(C)CC[C@]5(C(=O)NCCCCN)CC[C@@]4(C)[C@]3(C)CC[C@H]2C(C)(C)[C@H]1OC(C)=O`, for which the growth is 81.7%.
`O=C(C(Br)C(Br)c1ccccc1)C(Br)C(Br)c1ccccc1` (stereo not given): the growth is 17.1%.
In the case of `Cc1cc(NC(=O)c2ccc(N)cc2)ccc1N=Nc1ccc2cc(S(=O)(=O)O)cc(S(=O)(=O)O)c2c1`, the growth is 108%.
The value for `O=C1OCC2=C1C(c1ccc(Cl)c(Cl)c1)c1cc3c(cc1N2CCO)CCC3` (stereo not given) was 4.51% (active); that for `CCOC(=O)C1=C(C)NC(SCc2nnc(-c3ccc(Cl)cc3)o2)=NC1c1ccc(Cl)cc1` (stereo not given) was 69.9%; that for `c1ccc2c(Cc3csc4ccccc34)csc2c1` was 81.9%.
For `Nc1n[nH]c2ccc([C@@H]3Nc4c(F)cc5[nH]ncc5c4[C@H]4C5CCC(C5)[C@@H]34)cc12` (stereo not given in full), the growth is 13.8%.
For the compound `Fc1cnccc1-c1nc2ccc3[nH]ncc3c2c2c1CCCC2`, the growth is 32.3%.
Consider `COc1ccc2nc(C)cc(Nc3ccccc3O)c2c1`, for which the growth is 46.9%.
`O=C1c2ccccc2C(=O)c2c1oc1ccc3ccccc3c21`: the growth is 79.4%.
As for `COc1ccc(-c2nsc3c2NC(=O)CC3c2cccc(F)c2)cc1` (stereo not given), the growth is 22.8%.
Turning to `CN=C1C=C/C(=N/N=c2/ccn(O)cc2C)C=C1C`, the growth was 97.4%.
In the case of `O=C(CSc1ccc(Cl)cc1)Nc1ccc(-c2nc3ccccc3s2)c(Cl)c1`, the growth is 62%.
With `N=c1n(Cc2ccccc2)c(N)cc(=O)n1Cc1ccccc1`, the growth was 10.6%.
As for `CCN(CC)Cc1cc(Nc2nc(NC3CCC(N(C)C)CC3)c3ccccc3n2)ccc1OC` (stereo not given), the growth was 98.1%.
As for `CC1=NOCC(=O)N1`, the growth is 110%.
Consider `CNC(=O)c1cc(Oc2ccc(NC(=O)c3nc(S(C)(=O)=O)n(C)c3-c3ccc(F)cc3)cc2)ccn1`, for which the growth is 77.8%.
Turning to `O=C(O)c1ccccc1N=Cc1ccccc1`, the growth was 100%.
The value for `CC(=O)Nc1nonc1-c1nc2ccccc2n1Cc1ccc(C(C)(C)C)cc1` was 59.7%.
The value for `Cc1cc(N=Nc2ccc(-c3ccc(N=Nc4ccc(O)c(C(=O)O)c4)cc3)cc2)c(N)c(N=Nc2ccc(C(=O)O)cc2)c1N` was 97.7%.
As to `O=C(CCc1nc2sc3c(c2c(=O)[nH]1)CCC3)NCc1cn(-c2ccccc2)nc1-c1ccccc1`, the growth was 69.5%.
